Source: PubChem (National Center for Advancing Translational Sciences (NCATS))
Sampled rows, rich in hits. Any-hit rate of the full collection: about 2.9%.
GALC G270D up – A Novel Cell-Based Assay to Identify Small Molecules for B -Galactocerebrosidase | 145M-Twi-hGALC-G270D cells, HMU-beta-Gal fluorescence, 48 h | Potency, µM (series often up to 57.5 µM), most hits filed as activators | 45,000 compounds, 0.1% hits; also: potency is read from the fitted curve at half-maximal effect; 0% is about no effect; nearly all actives have a fitted effect of over 65% in size
Target sequence (P54803 whole entry G286D): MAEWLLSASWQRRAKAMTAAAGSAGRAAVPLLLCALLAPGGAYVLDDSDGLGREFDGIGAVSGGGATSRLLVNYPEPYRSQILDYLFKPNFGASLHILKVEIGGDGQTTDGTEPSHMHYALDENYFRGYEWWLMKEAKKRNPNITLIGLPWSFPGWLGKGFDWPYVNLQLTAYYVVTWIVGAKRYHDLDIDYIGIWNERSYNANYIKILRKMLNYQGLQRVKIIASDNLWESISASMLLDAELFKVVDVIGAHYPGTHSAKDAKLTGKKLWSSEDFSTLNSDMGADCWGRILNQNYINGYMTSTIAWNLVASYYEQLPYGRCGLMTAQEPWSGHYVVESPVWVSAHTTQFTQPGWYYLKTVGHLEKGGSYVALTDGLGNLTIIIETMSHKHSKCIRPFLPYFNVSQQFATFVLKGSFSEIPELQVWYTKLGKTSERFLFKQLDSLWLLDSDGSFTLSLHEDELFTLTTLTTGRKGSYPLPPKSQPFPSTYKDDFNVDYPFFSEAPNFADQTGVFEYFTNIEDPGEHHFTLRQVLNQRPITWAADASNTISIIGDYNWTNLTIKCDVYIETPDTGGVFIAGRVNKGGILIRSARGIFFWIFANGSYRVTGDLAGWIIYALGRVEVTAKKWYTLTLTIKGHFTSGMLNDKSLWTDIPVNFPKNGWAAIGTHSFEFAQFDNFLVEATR
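qHTS, 1536-well; 145M-Twi-hGALC-G270D cells (WT line also made) in DMEM/F12 + 10% FBS; compound incubation on live cells; HMU-β-gal 0.1 mM final, pH 5.2, NaTC; carbonate stop; fluorescence increase = enhanced residual activity.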
FH mod – Identification of activators of human fumarate hydratase by quantitative high-throughput screening; FH coupled MDH/diaphorase resazurin fluorescence, 15 min; Potency, µM (series often up to 79.9 µM), inactives show at the top dose activity change, negative = inhibition, actives largely listed as inhibitors; 54,000 compounds, 0.22% hits; AID 1347055, 2019; also: potency is read from the fitted curve at half-maximal effect; % is scaled to controls: 0 for no effect and ±100 for the full control effect; the screen sought activators but most active calls are inhibition curves; nearly all actives have a fitted effect of over 45% in size
OvCa metastasis – Primary qHTS assay for Inhibitors of ovarian cancer metastasis using an organotypic tumor microenvironment (TME) model. SKOV3ip1-GFP adhesion/invasion on 3D omental model, fluorescence. Potency, µM (top dose mostly 45.8 µM), for the others: at the top dose activity change, negative = inhibition, hits mostly inhibitors. 46,000 compounds, 0.1% hits;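 also: potency is read from the fitted curve at half-maximal effect; plate controls were DMSO wells for no effect and tomatine positive control wells for full effect; nearly all actives have a fitted effect of over 65% in size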
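qHTS, 4-pt dose (0.36-46 umol/L); SKOV3ip1-GFP, 1,200 cells/well, no FBS; primary omental fibroblast/mesothelial co-culture 48 h pre-grown; 2 h RT + 16 h 37 C; PBS wash, 4% PFA; GFP count 488/509 nm.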
GPR32 ag – qHTS for Agonists of Human Resolvin D1 Receptor DRV1. 48,000 compounds, 2.5% hits. Probable G-protein coupled receptor 32 (Homo sapiens), O75388. AID 1346428, 2018. CHO-K1 GPR32 beta-arrestin PathHunter luminescence, 90 min; zero percent set by DMSO-only wells. activation, % at 76.9 µM;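 active = activation of at least 60% and not above a set upper limit, about 1 call in 100 departs from these limits; inconclusive = activation of 40% to 60%, or above that upper limit; inactive = activation under 40%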; also: 0% is about no effect
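Engineered CHO-K1 line co-expressing GPR32-ProLink and EA-beta-arrestin. Compound treatment lasted 90 min at 37 °C. Luminescence was recorded after 1 h with substrate at ambient temperature, relative to DMSO basal wells.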
An asterisk follows results filed as active; i = inactive; ? = inconclusive; . = no result given; ! = a repeat was not active; [ ] = dose if it differs, or a comment. Unless noted, calls follow the shape of the dose curve; as a rule, active = well fitted curve in the direction sought with a large enough effect; inconclusive = small, poorly fitted or top-dose-only effect, or another doubt; inactive = no such curve, though single readings can be large; an effect the other way counts as inactive or inconclusive.

SMILES	GALC G270D up	FH mod	OvCa metastasis	GPR32 ag
CCOc1ccccc1C1CC(=O)NC(C)=C1C(=O)OC1CCCCCC1 (configuration not stated)	i	-19%	-25%	39
O=C(NCc1cccc(Cl)c1)C1CCCN(c2nn3cc(-c4ccc(F)cc4)nc3s2)C1 (configuration not stated)	i	-10%	8%	-16
CC(C)(C)c1ccc(OCC(=O)Nc2ccc(S(=O)(=O)Nc3ncccn3)cc2)cc1	i	-13%	-6%	79*
O=C(CS(=O)(=O)c1cccc2nsnc12)N1CCN(c2cccc(C(F)(F)F)c2)CC1	i	-8%	i	88*
O=C(Nc1ccc(Br)cc1)c1ccc(F)c(S(=O)(=O)NC2CCCCCC2)c1	i	?	?	8
Cc1nc(-c2cccc(F)c2)sc1CCNC(=O)c1ccc(F)c(F)c1	i	?	-13%	63*
Cn1ccc2c(OCC(=O)NCc3ccc(F)cc3)cccc2c1=O	i	-8%	i	68*
COc1ccc(OCCn2c(NC(=O)c3ccc(OC)cc3)nc3ccccc32)cc1	i	-5%	?	63*
N#Cc1ccc2[nH]c(O)c(-c3ccc(CN4CCOCC4)cn3)c2c1	.	-7%	.	.
Clc1cccc(-n2ncc3c(NCCCN4CCOCC4)ncnc32)c1	i	-5%	?	85*
COc1ccc(-n2ccnc(NCc3ccc(C)cc3)c2=O)cc1OC	i	-29%	i	65*
Cc1ccc(OCC(=O)Nc2c(Cl)ccc3nsnc23)cc1C	i	-3%	i	84*
O=C(NCCCc1ccccc1)c1cccc(-c2cc(O)c3ncccc3c2)c1	.	5%	.	.
O=C(c1ccc(F)cc1)N1CCN(CCc2ccncc2)CC1	i	-14%	-15%	4
Cc1cccc(NC(=O)CSc2nc3ccc(NC(=O)c4ccccc4)cc3s2)c1	i	3%	-24%	60*
Cc1ccc(-n2ccnc(NCCc3ccc(S(N)(=O)=O)cc3)c2=O)cc1C	i	8%	-1%	95*
O=C(Cn1ncc2c1-c1ccccc1OC2)N1CCN(c2ccccc2F)CC1	i	-23%	5%	92*
O[C@@H](CNC[C@H](O)[C@H]1CCc2cc(F)ccc2O1)[C@@H]1CCc2cc(F)ccc2O1	i	-3%[53.3 µM]	-6%	62*
C/C(=N\N=C(N)N)c1cc(NC(=O)CCCCCCCCC(=O)Nc2cc(/C(C)=N/N=C(N)N)cc(/C(C)=N/N=C(N)N)c2)cc(/C(C)=N/N=C(N)N)c1	.	-3%	.	.
CC(C)CC(=O)OC[C@H]1O[C@@](COC(=O)CC(C)C)(O[C@H]2O[C@H](CO)[C@@H](O)[C@H](O)[C@H]2O)[C@@H](OC(=O)CC(C)C)[C@@H]1OC(=O)CC(C)C	.	-3%[20.6 µM]	.	.
CCOc1ccc(-c2cn3c(n2)sc2cc(C(=O)NCCCN4CCCCC4)ccc23)cc1	i	0%	11µM*	-13
CC1(C)CC[C@]2(C(=O)O[C@@H]3O[C@H](CO)[C@@H](O)[C@H](O)[C@H]3O)CC[C@]3(C)C(=CCC4[C@@]5(C)CC[C@H](O[C@@H]6O[C@H](C(=O)O)[C@@H](O)[C@H](O[C@@H]7O[C@H](CO)[C@H](O)[C@H](O)[C@H]7O)[C@H]6O)C(C)(C)C5CC[C@]43C)C2C1 (some centres not stated)	.	2%[20.6 µM]	.	.
COc1ccc(NC(=O)c2c(NC(=O)c3ccncc3)sc3c2CCC(C(C)(C)C)C3)cc1 (configuration not stated)	i	-14%	-7%	66*
Cc1cccc(C)c1Nc1c(-c2ccccn2)nc2ccc(Cl)cn12	i	-4%	1%	-22
CC1=C(C)C(=O)C(CCCCC#CCCCC#CCO)=C(C)C1=O	i	28µM*	.	-1
SMILES	GALC G270D up	FH mod	OvCa metastasis	GPR32 ag
COc1cccc(C(=O)N2CCC(c3nc4ccccc4s3)CC2)c1	i	-10%	2%	95*
CCOC(=O)N1c2ccc(C(F)(F)F)cc2C(N(Cc2cc(C(F)(F)F)cc(C(F)(F)F)c2)C(=O)OC)CC1CC (configuration not stated)	.	-6%	.	.
CCS(=O)(=O)c1oc(-c2ccc(F)cc2)nc1S(=O)(=O)c1ccccc1	i	-3%	-8%	-18
CC1CCN(S(=O)(=O)c2nnc(NC(=O)c3cccc(Cl)c3)s2)CC1	i	-2%	0%	69*
CCS(=O)(=O)N1CCc2cc(C(=O)N3CCN(c4cccc(C(F)(F)F)c4)CC3)ccc21	i	-34%	-8%	65*
CCC(=O)Nc1ccc2nc(SCc3ccc(C)cc3)sc2c1	i	-5%	i	86*
Cc1ccc(-n2ncc3c(NCCCN4CCOCC4)ncnc32)cc1Cl	i	-14%	0%	14
COc1ccc(NS(=O)(=O)c2ccc3c(c2)[C@H]2C=CC[C@H]2[C@@H](c2ccc(C(=O)O)cc2)N3)cc1	i	35µM*	-5%	-10
NCCCCN(Cc1nc2ccccc2[nH]1)[C@H]1CCCc2cccnc21	.	7%[53.3 µM]	.	.
Cc1ccc(Cn2ccnc2SCC(=O)Nc2nc3ccccc3s2)cc1	i	?	i	-5
CC(C)(C)NCCCNC(=O)c1cccc(Br)c1	.	0%	.	.
Cc1ccc(NC(=O)CSc2nc3ccc(NC(=O)c4ccco4)cc3s2)cc1	i	3%	-18%	99*
O=c1cc(-c2ccccc2)oc2c(O)c(O)ccc12	.	16µM*	.	.
C/C(=C\Cc1c(O)c(Cl)c(C)c(C=O)c1O)CC/C=C(\C)[C@H]1CC(=O)C(C)(C)O1	.	0%[53.3 µM]	.	.
Cc1ccc2nc3c(c(Nc4ccc(C)c(C)c4)c2c1)CCC3	i	-10%	-14%	101*
Cc1c(-c2cccc(NC(=O)Nc3ccc(Cl)cc3)c2)nc2ncccn12	i	-24%	-6%	?
O=C(O)CN(CCN(CC(=O)O)CC(=O)O)CCN(CC(=O)O)CC(=O)O	i	-8%[53.3 µM]	.	70*!
C[C@H]1CC[C@@]2(OC1)O[C@H]1CC3C4CC=C5C[C@H](O)C[C@@H](O[C@@H]6O[C@@H](C)[C@H](O)[C@@H](O)[C@H]6O[C@@H]6O[C@@H](C)[C@H](O)[C@@H](O)[C@H]6O)[C@]5(C)C4CC[C@]3(C)[C@H]1[C@@H]2C (some centres not stated)	.	14%[20.6 µM]	.	.
CCN(CC)c1ccc(NC(=O)CCS(=O)(=O)c2cc3c(cc2Cl)NC(=O)CO3)c(C)c1	i	-15%	9%	5
O=C(CCS(=O)(=O)c1cccs1)Nc1ccc(C(=O)Nc2cccc(Cl)c2)cc1	i	-21%	7%	65*
Cc1ccc(-c2cn3c(n2)sc2cc(C(=O)NCCCN4CCCCC4)ccc23)cc1	i	1%	8.9µM*	16
CCn1c(=O)cc(OCC(=O)N2CCN(c3ccc(OC)cc3)CC2)c2ccccc21	i	-13%	-8%	81*
